Test results from PubChem BioAssay AID493012 (Sanford-Burnham Center for Chemical Genomics, 2011).
The whole screen tested about 330,000 compounds, of which about 930 (0.28%) were called active.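 The calls were made as follows: active = inhibition of at least 40% at 20 µM, with no more than 30% in the related APOBEC3A deaminase screen; inactive = the rest.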 This excerpt belongs to a sample that is enriched for actives.

The compounds below were run against DNA dC->dU-editing enzyme APOBEC-3G (Homo sapiens) (UniProt Q9HC16) (assay: APOBEC3G DNA deaminase inhibitors, primary screen, biochemical, fluorescence, single-stranded DNA substrate, uHTS (AID 493012;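 also: plate controls were DMSO wells with A3G for no effect and wells lacking A3G enzyme for full effect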)). Settings: recombinant A3G, ssDNA deamination FAM/TAMRA fluorescence; at 20 µM; active compounds read high.
DNA dC->dU-editing enzyme APOBEC-3G (Homo sapiens), sequence (Q9HC16 whole entry, looked up): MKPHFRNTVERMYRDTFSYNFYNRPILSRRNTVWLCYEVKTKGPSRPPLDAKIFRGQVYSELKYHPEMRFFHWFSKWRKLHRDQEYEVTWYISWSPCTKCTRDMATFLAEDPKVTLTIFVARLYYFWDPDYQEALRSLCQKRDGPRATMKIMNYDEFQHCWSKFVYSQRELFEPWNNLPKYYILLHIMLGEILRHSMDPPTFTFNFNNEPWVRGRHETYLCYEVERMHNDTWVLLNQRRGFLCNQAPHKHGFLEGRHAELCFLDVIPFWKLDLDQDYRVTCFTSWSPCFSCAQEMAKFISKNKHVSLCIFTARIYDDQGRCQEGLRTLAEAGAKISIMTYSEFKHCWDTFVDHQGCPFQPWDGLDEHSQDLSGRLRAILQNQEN
In the case of `S=c1[nH]nc(-c2ccco2)n1/N=C/c1ccc(Br)s1`, the inhibition is reported as 17% (inactive). `C/C(=C(\C#N)C(=O)NCCCN1CCOCC1)N(C)C` was tested, and the inhibition was -7.59% (inactive). In the case of `O=C(Nc1ccncc1)Nc1ccc(F)cc1`, the inhibition is reported as -2.01% (inactive). With `C/C=C(/C)C(=O)Nc1cccc(C2=NOC3(C2)C[C@@H](C(N)=O)N(C(=O)C2(C)CC2)C3)c1` (some centres not stated) the inhibition was -16% (inactive). `Cc1cccc(NC(=O)c2ccc(S(=O)(=O)N(C)CC3CCCO3)cc2)c1C` (configuration not stated) was tested, and the inhibition was 1.74% (inactive). With `CC1=C/C(=N\OS(=O)(=O)c2ccccc2)C=CC1=O` the inhibition was 71.9% (active). With `COc1cccc(NC(=O)CSc2nnc(C3CCCCC3)n2N)c1` the inhibition was -9.04% (inactive). For `C/C=C\C=C\C(=O)N1CC2(CC(c3cccc(NC(=O)/C(C)=C\C)c3)=NO2)C[C@H]1C(N)=O` (some centres not stated), the inhibition was -3.46% (inactive). In the case of `O=c1[nH]n2c(-c3ccccc3)nc(O)c2c2ccccc12`, the inhibition is reported as -3.66% (inactive). In the case of `Cc1n[nH]c(=S)n1/N=C/c1ccc(Br)o1`, the inhibition is reported as 40.4% (active). For `CCn1c(CN2C(=O)CSc3ccccc32)n[nH]c1=S`, the inhibition was 43.9% (active). In the case of `COc1ccc(C)cc1NC(=O)CCS(=O)(=O)c1cccc2nonc12`, the inhibition is reported as -1.32% (inactive). `COc1ccc(CNC(=O)C2CCN(C(=O)c3ccco3)CC2)cc1` was tested, and the inhibition was -11.5% (inactive). With `Fc1ccc(/C=N/n2c(COc3ccccc3)n[nH]c2=S)cc1` the inhibition was 13.5% (inactive). For `S=c1[nH]cc(-c2ccc(Cl)cc2)n1-c1ccccc1`, the inhibition was -4.18% (inactive). For `Cc1ccc(CN2CCN(/N=C/c3ccco3)CC2)c(C)c1`, the inhibition was -10.3% (inactive). With `Cc1nc([N+](=O)[O-])nn1C12CC3CC(CC(Br)(C3)C1)C2` the inhibition was 59.1% (active). `Cc1ccc(NC(=O)C2CCN(S(=O)(=O)c3ccc4c(c3)NC(=O)CO4)CC2)cc1C` was tested, and the inhibition was -9.26% (inactive). With `CC(=O)N1C(=O)/C(=C2\SC(=S)N(NC(=O)c3ccc(O)cc3)C2=O)c2ccccc21` the inhibition was 1.88% (inactive). `Cc1ccc(C)c(S(=O)(=O)Nc2cc(C)on2)c1` was tested, and the inhibition was -6.75% (inactive). With `COc1ccc(/C=N/n2nnnc2N)cc1OC` the inhibition was -3.77% (inactive). With `O=C(Cn1cnc([N+](=O)[O-])n1)NCCc1ccccc1` the inhibition was 61.5% (active). `CCN(CC)CC(=O)Nc1sc2c(c1C(=O)c1ccccc1C)CCC2` was tested, and the inhibition was 1.14% (inactive). For `COC(=O)c1cccc(N2C(=O)C3C4C=CC(CC4)C3C2=O)c1` (configuration not stated), the inhibition was -6.25% (inactive). `Cc1cccc(-n2c(N)c(C(=O)N3CCN(C)CC3)sc2=S)c1` was tested, and the inhibition was 62.1% (active). For `COc1ccc(/C=N/NC(=O)C(C)N(c2ccc(OC)cc2)S(C)(=O)=O)cc1` (configuration not stated), the inhibition was -4.56% (inactive). In the case of `COC(=O)c1cccc(NC(=O)c2cccc(N3C(=O)CCC3=O)c2)c1`, the inhibition is reported as -9.31% (inactive). In the case of `O=C(COC(=O)c1ncc(Cl)c(Cl)c1Cl)NC1CCS(=O)(=O)C1` (configuration not stated), the inhibition is reported as -7.97% (inactive). In the case of `Cc1ccc(S(=O)(=O)CC(=O)Nc2sc(C)c(C)c2C(N)=O)cc1`, the inhibition is reported as 19.4% (inactive). `CC(C)c1ccc(NC(=O)COC(=O)c2ccc(CN3CCCC3=O)cc2)cc1` was tested, and the inhibition was -5.19% (inactive). In the case of `Cc1cc(-c2n[nH]c(=S)n2/N=C/c2ccco2)n[nH]1`, the inhibition is reported as 44.7% (active). In the case of `CCOc1ccc(-c2cn(S(=O)(=O)c3cccc4nsnc34)nc2N)cc1`, the inhibition is reported as 0.75% (inactive). In the case of `S=c1[nH]nc(Nc2ccccc2)s1`, the inhibition is reported as 42.7% (active). `Cc1[nH]c2ccccc2c1C(=O)CN1CC(C)CC(C)C1` (configuration not stated) was tested, and the inhibition was -4.14% (inactive). With `CC(C(=O)O)n1cnc2sc3c(c2c1=O)CCCC3` (configuration not stated) the inhibition was -3.08% (inactive). `CCc1cccc(NC(=O)C2CCCN(S(=O)(=O)c3ccc4[nH]c(=O)ccc4c3)C2)c1` (configuration not stated) was tested, and the inhibition was -3.15% (inactive). `COc1ccc2c(C)cc3nnnn3c2c1` was tested, and the inhibition was -2.56% (inactive). With `CCc1c(C)[nH]c(=S)c(C#N)c1C` the inhibition was 40.3% (active). In the case of `Cc1cc(C)n(C(=O)c2ccc(C)c(S(=O)(=O)N3CCOCC3)c2)n1`, the inhibition is reported as 0.652% (inactive). In the case of `COc1cccc(NC(=O)c2nn(C34CC5CC(CC(C5)C3)C4)cc2[N+](=O)[O-])c1`, the inhibition is reported as 0.433% (inactive). With `CCOC(=O)C1=C(c2ccccc2)NC(=O)NC1c1cc(OCC)c(O)c([N+](=O)[O-])c1` (configuration not stated) the inhibition was -2.96% (inactive). With `S=c1[nH]nc(-c2ccncc2)n1/N=C/c1ccccc1Cl` the inhibition was 73.5% (active). `CCOc1ccc(-c2n[nH]c(=S)n2/N=C/c2cc3c(cc2[N+](=O)[O-])OCO3)cc1` was tested, and the inhibition was 1.59% (inactive). In the case of `CCN(CC)S(=O)(=O)c1cccc(-c2n[nH]c(=S)n2/N=C/c2ccc(C(=O)OC)cc2)c1`, the inhibition is reported as -5.7% (inactive). With `COc1cc(OC)c(NC(=O)C2CCCN2C(=O)OCc2ccccc2)cc1Cl` (configuration not stated) the inhibition was -7.18% (inactive). For `COc1ccc(-n2nc(C(=O)NCC(=O)Nc3cccc(C)n3)c3ccccc3c2=O)cc1`, the inhibition was -3.64% (inactive). In the case of `S=c1[nH]nc(-c2ccco2)n1/N=C/c1ccccc1`, the inhibition is reported as 44.3% (active). In the case of `N#Cc1ccccc1-n1c(N)c(C(=O)N2CCCC2)sc1=S`, the inhibition is reported as 25.4% (inactive). For `COC(=O)c1sccc1NC(=O)CC1C(=O)NCCN1C(=O)Nc1ccc(F)cc1F` (configuration not stated), the inhibition was -4.83% (inactive). With `Cc1ccc(C)c(N2CCN(C(=O)CCc3nc(-c4cccc(C(F)(F)F)c4)no3)CC2)c1` the inhibition was 2.36% (inactive). For `CCC(=O)N(C)C(c1ccccc1Cl)c1nnnn1-c1c(C)cccc1C` (configuration not stated), the inhibition was -7.17% (inactive). `Cc1ccsc1/C=N/n1c(=S)[nH]nc(C)c1=O` was tested, and the inhibition was -0.898% (inactive). `COc1cccc(CN2CCN(Cc3ccc4cccc(F)c4n3)CC2CCO)c1` (configuration not stated) was tested, and the inhibition was -9.71% (inactive). With `COc1cc(/C=C/C(=O)OCC(=O)N2CCOCC2)ccc1OCC#N` the inhibition was -3.2% (inactive). `CCOC(=O)C(C)Sc1nnc(CSc2nc3nc(C)cc(C)n3n2)o1` (configuration not stated) was tested, and the inhibition was -3.96% (inactive). `CCCCn1c(N)c(N(CCOC)C(=O)c2sc3ccccc3c2Cl)c(=O)[nH]c1=O` was tested, and the inhibition was -7.98% (inactive). `COc1ccc(N2CC(C(=O)NCCS(=O)(=O)N3CCN(c4ccccc4)CC3)CC2=O)cc1` (configuration not stated) was tested, and the inhibition was -3.81% (inactive). With `CCC(CC)c1nnc(NC(=O)C2CCN(C(=O)c3ccco3)CC2)s1` the inhibition was 43.5% (active). For `CC1(C)C[C@H]2C3=CCC4[C@@]5(C)CC[C@H](O)[C@](C)(CO)C5CC[C@@]4(C)[C@]3(C)C[C@@H](O)[C@@]2(CO)[C@@H](O)[C@@H]1O` (some centres not stated), the inhibition was -1.86% (inactive). In the case of `Cc1ncn(C23CC4CC(CC(O)(C4)C2)C3)n1`, the inhibition is reported as -4.67% (inactive). With `O=C1CC(Sc2ncn[nH]2)C(=O)N1c1ccccc1` (configuration not stated) the inhibition was 41.6% (active). In the case of `CCOc1ccc(CCNC(=O)COC(=O)c2c(OC)cccc2OC)cc1OCC`, the inhibition is reported as -6.63% (inactive). With `CCn1cc(C(=O)N2CC(C)CC(C)C2)c(=O)c2cc(S(=O)(=O)N3CCCC3)ccc21` (configuration not stated) the inhibition was -1.06% (inactive). With `Cc1occc1-c1nnc(SCC(=O)NC2(C#N)CCCC2)n1C` the inhibition was -13.5% (inactive). With `CCOC(=O)C(NC(C)=O)C(=O)Nc1ccc(OC)cc1` (configuration not stated) the inhibition was -5.93% (inactive). For `COc1ccccc1-n1cn[nH]c1=S`, the inhibition was -7.32% (inactive). For `O=C(Cc1ccsc1)N1CCN(S(=O)(=O)c2cc(C(F)(F)F)cc(C(F)(F)F)c2)CC1`, the inhibition was -3.29% (inactive). With `CCOc1ccc(Br)cc1S(=O)(=O)Nc1cccc(S(=O)(=O)N(CC)CC)c1` the inhibition was -8.57% (inactive). In the case of `CC(C)(C)c1nnc(NC(=O)C2c3ccccc3Oc3ccccc32)s1`, the inhibition is reported as 53.3% (active). `Cc1ccc(NC(=O)CN(C)C(=O)c2ccc(Cl)c(S(=O)(=O)NCc3ccco3)c2)cc1` was tested, and the inhibition was -5.2% (inactive). For `CC1c2nc3ccccc3n2C(CC(=O)NCCCN2CCOCC2)C(=O)N1Cc1ccccc1` (configuration not stated), the inhibition was -9.69% (inactive). `COCCN1C(=O)C(=O)/C(=C(/O)c2ccc(S(=O)(=O)N3CCOCC3)cc2)C1c1ccc(OC)c(OC)c1` (configuration not stated) was tested, and the inhibition was -5.33% (inactive). In the case of `O=C(Cn1cnc2cc([N+](=O)[O-])ccc2c1=O)NC(=O)NCc1ccccc1`, the inhibition is reported as -6% (inactive). For `COC(=O)c1ccc2c(=O)n(CCN3CCOCC3)c(SCC(=O)Nc3cccc(OC)c3)nc2c1`, the inhibition was -3.78% (inactive). In the case of `COc1ccc(O)c(C(=O)c2cnc3c(c2)c(-c2ccc(F)cc2)c(C#N)c(=O)n3C)c1`, the inhibition is reported as -3.05% (inactive). `O=C(CCn1c(=O)oc2ccccc21)Nc1ccon1` was tested, and the inhibition was -6.36% (inactive). For `O=c1[nH]c(=S)[nH]c2[nH]c(=S)[nH]c12`, the inhibition was 93.2% (inactive). In the case of `Cc1ccc(C(=O)c2c(NC(=O)c3ccccc3)sc(C)c2C)cc1`, the inhibition is reported as 43.3% (active). For `O=C(CSc1nc2[nH]ncc2c(=O)[nH]1)Nc1ccc(F)cc1`, the inhibition was -9.68% (inactive). `O=C(CSc1nccc(=O)[nH]1)Nc1ccc(N2CCOCC2)c(Cl)c1` was tested, and the inhibition was 1.54% (inactive). In the case of `O=C1C=CC(=O)N1c1ccc(N2CCCCC2)cc1`, the inhibition is reported as 56.8% (active). With `COc1ccc2[nH]c(C(=O)N3CCN(C)CC3)c(C)c2c1` the inhibition was -7.04% (inactive). With `COc1ccccc1OCC(=O)Nc1c2c(nn1-c1ccc(F)cc1)CS(=O)(=O)C2` the inhibition was -3.56% (inactive). For `COc1cccc(NC(=O)CN(C)C(=O)CSCc2nc3scc(-c4cccs4)c3c(=O)[nH]2)c1`, the inhibition was -7.77% (inactive). With `COc1ccc(Cn2c(=O)sc3ccccc32)cc1OC` the inhibition was -9.67% (inactive). In the case of `NC(=O)Cn1nc([N+](=O)[O-])nc1Oc1ccc(Br)cc1`, the inhibition is reported as -11.7% (inactive). In the case of `Cc1nc(Cl)c(C#N)c2c1CCCC2`, the inhibition is reported as -4.63% (inactive). `CC(=O)N(C1=C(Cl)C(=O)c2ccccc2C1=O)c1ccc(C(=O)O)cc1` was tested, and the inhibition was 89.2% (active). For `Cn1cccc1C(=O)NC(=O)COC(=O)Cc1coc2ccc3ccccc3c12`, the inhibition was -8.11% (inactive). For `COC(=O)c1c(C)c(C)nc(N)c1C#N`, the inhibition was -1.41% (inactive). For `CCn1cc(C(=O)NCC(=O)NC(C)(C)CO)c(=O)c2cc3c(cc21)OCO3`, the inhibition was 5.44% (inactive). In the case of `S=c1[nH]nc(-c2cccs2)n1/N=C/c1cn(-c2ccccc2)nc1-c1ccc(Cl)cc1`, the inhibition is reported as -2.77% (inactive).
